In the library only some 13% were active in any assay of this set; here they are far more common.
Shiga inhibitor: Shiga toxin inhibition; inhibition, % at 38.7 µM; AID 2315; Vero cells, Shiga toxin protein synthesis inhibition reporter; 290,000 compounds, 9.2% hits; in the data active = inhibition mostly above about 28%, no sharp cut-off; inactive = mostly below about 43%; also: 0% is about no effect
CHX counter: counter-screen hit for Shiga toxin inhibitors, cycloheximide. cell reporter, cycloheximide protein synthesis inhibition counterscreen. max response, %. 300,000 compounds, 12% hits; in the data active = max response mostly above about 13%, no sharp cut-off; inactive = mostly below about 14%; also: read at 38.3 µM for the half of the compounds with a filed dose; 0% is about no effect
HCV inhibitor: HCV inhibition; Huh7.5.1 HCVcc-Cre infection, luciferase reporter, 44 h; 340,000 compounds, 3.4% hits; AID 651820; Potency, µM (titrated, usually from 41.8 µM), for inactives: top-dose activity change, negative = inhibition, hits mostly inhibitors; active = well fitted inhibition curve with a large enough effect; inconclusive = small, poorly fitted or top-dose-only effect, or another doubt; inactive = no such curve, though single readings can be large or run the other way; also: potency is read from the fitted curve at half-maximal effect; % is scaled to controls: 0 for no effect and ±100 for the full control effect
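After 44 h co-culture of compound, cells and HCVcc-Cre (~0.5 moi), substrate is added for 15 min at room temperature and luciferase measured over 15 sec. Cells were seeded at 1,000/well and pre-cultured 4 h.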
FMDV antiviral: blocks foot and mouth disease virus; FMDV antiviral cell-based qHTS; Potency, µM (series often up to 57.9 µM), for the others: at the top dose activity change, negative = inhibition, hits mostly inhibitors; 410,000 compounds, 1.2% hits; calls by dose curve; tested in HEK293T cells; also: read-out not given here; potency is read from the fitted curve at half-maximal effect; % is scaled to controls: 0 for no effect and ±100 for the full control effect; nearly all actives have a fitted effect of over 45% in size
Lassa entry inh: blocks Lassa virus binding to or entry into cells; 300,000 compounds, 1.2% hits; Lassa virus pseudotype entry inhibition, cell reporter; AID 540256; Potency, µM (top dose mostly 37.9 µM), inactives show at the highest dose activity change, negative = inhibition, usual class: inhibitors; calls by dose curve; tested in HEK293 cells; also: potency is read from the fitted curve at half-maximal effect; % is scaled to controls: 0 for no effect and ±100 for the full control effect; nearly all actives have a fitted effect of over 50% in size
Marburg entry inh: blocks Marburg virus binding to or entry into cells. 300,000 compounds, 1.8% hits. Marburg virus pseudotyped entry inhibition, cell reporter. AID 540276. Potency, µM (titrated, usually from 37.8 µM), inactives show top-dose activity change, negative = inhibition, actives largely listed as inhibitors; calls by dose curve; tested in HEK293 cells; also: potency is read from the fitted curve at half-maximal effect; % is scaled to controls: 0 for no effect and ±100 for the full control effect
An asterisk follows results filed as active; [ ] = another dose, or the depositor's remark.

For COc1ccc2[nH]c3c(c2c1)CCN1C(=O)N([C@@H](C)C(=O)NCc2ccccc2)C(=O)[C@]31C the results were Shiga inhibitor 9, CHX counter -4, HCV inhibitor -24% and FMDV antiviral -1%.
O=C(COC(=O)C1=COCCO1)Nc1ccc(OC(F)F)cc1 was read as Shiga inhibitor 53*, CHX counter 38*, HCV inhibitor 1%, FMDV antiviral 34% and Marburg entry inh 3%[46.1 µM].
Screening Cc1cc(Cl)n2ncc(-c3ccccc3)c2n1 returned Shiga inhibitor 62*, CHX counter 57*, HCV inhibitor inconclusive, FMDV antiviral -17%, Lassa entry inh inconclusive and Marburg entry inh inconclusive.
O=S(=O)(Nc1cccnc1)c1cccnc1 was read as HCV inhibitor 17%, FMDV antiviral -6%, Lassa entry inh 4%[46.1 µM] and Marburg entry inh 5%[46.1 µM].
COc1cc(OC)c(S(=O)(=O)N2CCN(C(=O)c3ccco3)CC2)cc1NC(C)=O was read as Shiga inhibitor -11, CHX counter -1, HCV inhibitor -9%, FMDV antiviral 8%, Lassa entry inh -5% and Marburg entry inh inconclusive.
COc1ccc(NC(=O)CN2CC(C)OC(C)C2)cc1Cl (centres undefined) was read as Shiga inhibitor -3, CHX counter -5, HCV inhibitor -6%, FMDV antiviral -15%, Lassa entry inh -10%[46.1 µM] and Marburg entry inh -15%[46.1 µM].
For O=C(Cc1ccccc1)NCCC1=CCCCC1 the results were Shiga inhibitor 13, CHX counter -1, HCV inhibitor 3%, FMDV antiviral 4%, Lassa entry inh 6% and Marburg entry inh 10%.
O=C(/C=C/c1ccc2c(c1)OCCO2)c1ccccc1 was read as Shiga inhibitor 74*, CHX counter 42*, HCV inhibitor -16% and FMDV antiviral -7%.
`CC(SC1=NCCS1)C(=O)Nc1nnc(-c2ccc(Br)cc2)s1` (centres undefined) gave Shiga inhibitor 38*, CHX counter 21*, HCV inhibitor 17% and FMDV antiviral -19%.
For COc1ccc(/C=C2\NC(=S)N(CC3CCCO3)C2=O)c(OC)c1 (centres undefined) the results were Shiga inhibitor 34, CHX counter 23*, HCV inhibitor -22%, Lassa entry inh 1% and Marburg entry inh -18%.
For O=C(NC(=S)N1CCN(c2nc(-c3ccccc3)cs2)CC1)c1cccnc1 the results were Shiga inhibitor -3, CHX counter -3, HCV inhibitor 4%, FMDV antiviral -24%, Lassa entry inh 30% and Marburg entry inh 16%.
Cc1cc(NC(=O)c2ccc(C#N)cc2)n(-c2ccccn2)n1 was read as Shiga inhibitor -16, CHX counter -2, HCV inhibitor inconclusive, FMDV antiviral -16%, Lassa entry inh inconclusive and Marburg entry inh -17%[46.1 µM].
`Cc1ccc(C(=O)COC(=O)C2CCC2)cc1` gave Shiga inhibitor 48*, CHX counter 36*, HCV inhibitor 21%, FMDV antiviral 53%, Lassa entry inh -7%[46.1 µM] and Marburg entry inh inconclusive.
`CC1Oc2ccccc2N(CC(=O)c2ccccc2)C1=O` (centres undefined) gave Shiga inhibitor 27, CHX counter 23*, HCV inhibitor 10%, FMDV antiviral 18%, Lassa entry inh inconclusive and Marburg entry inh 13%.
`COc1ccc(/C=C/C(=O)Nc2ccc(Cl)c(Cl)c2)cc1OC` gave FMDV antiviral inconclusive and Lassa entry inh -16%[46.1 µM].
Screening COc1ccc(N2CC(C(=O)NC3CCCCC3)CC2=O)cc1 (centres undefined) returned Shiga inhibitor 2, CHX counter -9, HCV inhibitor 17%, FMDV antiviral 11%, Lassa entry inh 16% and Marburg entry inh 3%[46.1 µM].
Screening COc1ccc(S(=O)(=O)N2CCOCC2)cc1Cl returned Shiga inhibitor -6, CHX counter -3, HCV inhibitor 25%, Lassa entry inh 10% and Marburg entry inh -2%.
`CC(C)c1ccc(/C=C2\CC/C(=C\C=N\N(C)C)C2=O)cc1` gave Shiga inhibitor 125*, CHX counter 55*, HCV inhibitor 10%, FMDV antiviral 13%, Lassa entry inh -6% and Marburg entry inh 16%.
`Cc1cccc(Oc2c(C=O)c3ccccc3n2C)c1` gave Shiga inhibitor -5, CHX counter -1, HCV inhibitor -18%, FMDV antiviral -16%, Lassa entry inh -11% and Marburg entry inh -14%.
Screening Cc1cc(NCc2ccccn2)ccc1Br returned Shiga inhibitor 74*, CHX counter 34*, HCV inhibitor -7%, FMDV antiviral 66%, Lassa entry inh -9% and Marburg entry inh inconclusive.
Cc1ccc(C(=O)NNC(=O)c2ccc(C)cc2)cc1 was read as Shiga inhibitor 20, CHX counter 16, HCV inhibitor -2%, FMDV antiviral 26%, Lassa entry inh 15% and Marburg entry inh 26%[46.1 µM].
Screening Cc1ccc(S(=O)(=O)c2[nH]c(-c3ccccc3)nc2SCCC(=O)O)cc1 returned FMDV antiviral -6%, Lassa entry inh -4%[46.1 µM] and Marburg entry inh 1%[46.1 µM].
`CCOc1ccc(NC(=O)c2ccco2)c([N+](=O)[O-])c1` gave Shiga inhibitor 40*, CHX counter 66*, HCV inhibitor 2%, FMDV antiviral 35%, Lassa entry inh inconclusive and Marburg entry inh inconclusive.
CCn1nnnc1SCC(=O)Nc1ccc(OC)cc1 was read as Shiga inhibitor 34*, CHX counter 13, HCV inhibitor 2%, FMDV antiviral 12%, Lassa entry inh 20% and Marburg entry inh -18%[46.1 µM].
CCOC(=O)c1c(C)[nH]c(N=Nc2ccc(C)cc2)c1C was read as Shiga inhibitor 71, CHX counter 31*, HCV inhibitor inconclusive, Lassa entry inh -1% and Marburg entry inh inconclusive.
Screening CC(C)c1cc(N2CCOCC2)n2ncc(-c3ccccc3)c2n1 returned Shiga inhibitor 16, CHX counter 13, HCV inhibitor inconclusive, FMDV antiviral -1%, Lassa entry inh inconclusive and Marburg entry inh -1%.
For N#C/C(=C/c1ccc(N2CCOCC2)o1)c1ccc(Br)cc1 the results were Shiga inhibitor 109*, CHX counter 77*, HCV inhibitor inconclusive, FMDV antiviral 0%, Lassa entry inh 0% and Marburg entry inh 10%.
`CN(CC(=O)Nc1cccc(F)c1)C(=O)CNC(=O)Cc1cccc2ccccc12` gave HCV inhibitor 5%, FMDV antiviral -18%, Lassa entry inh 5% and Marburg entry inh 5%.
Screening COc1ccccc1OCC(=O)Nc1ccc(NC(=O)COc2ccccc2OC)cc1 returned Shiga inhibitor -8, CHX counter 6, HCV inhibitor inconclusive, FMDV antiviral -25%, Lassa entry inh 5%[46.1 µM] and Marburg entry inh inconclusive.
Screening Fc1ccc(-c2cc(C(F)(F)F)nc(NCc3ccccc3)n2)cc1 returned FMDV antiviral -32%, Lassa entry inh 12%[46.1 µM] and Marburg entry inh 0%[46.1 µM].

Assay outcomes from PubChem.
